Test results taken from PubChem BioAssay (NCATS).
Values joined by “and” are separate entries in the source; they are usually repeats but may differ in a detail not shown here. Identical values can stand only once. Records with an inconclusive call do not appear. Active and inactive are the calls of the source. Unless noted, calls follow the shape of the dose curve; as a rule, active = well fitted curve in the direction sought with a large enough effect; inconclusive = small, poorly fitted or top-dose-only effect, or another doubt; inactive = no such curve, though single readings can be large; an effect the other way counts as inactive or inconclusive.

What was measured:
[1] = Cell Viability - BJ (AID 421; calls by dose curve;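 also: potency is read from the fitted curve at half-maximal effect; cells exposed to compound for 40 hours at 37 °C before readout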); settings: BJ fibroblast viability, qHTS
Outline: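 Cytotoxicity as drop in intracellular ATP (CellTiter-Glo, 20 min RT) after 40 hr compound exposure of BJ fibroblasts at 37 °C. Titrations scaled between DMSO and 100 uM tamoxifen, Hill-fitted for AC50.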

[2] = Cell Viability - Jurkat (AID 426;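 active = dose-dependent loss of cell ATP signal giving a full or clear fitted curve, ranked by lower potency value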;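 also: potency is read from the fitted curve at half-maximal effect; cells exposed to compound for 40 hours at 37 °C before ATP read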); settings: qHTS
Outline: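 Cells of the human T-cell leukemia line Jurkat (E6-1) are seeded at 5000 per well, treated with compound across a concentration range for 40 hours at 37 °C, then lysed with CellTiter-Glo; luminescence reports ATP.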

[3] = Cell Viability - Hek293 (AID 427;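 active = compounds whose dose-response curve shows a full or clear partial loss of cell viability, called from curve shape rather than a numeric limit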;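 also: potency is read from the fitted curve at half-maximal effect; cells exposed to compound for 40 hours at 37 °C before reading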); settings: qHTS
Outline: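 Luminescent ATP content (CellTiter-Glo, 20 min at room temperature) was measured after a 40 hr, 37 °C compound exposure of HEK293 cells. AC50 values came from Hill-equation fits of qHTS concentration-response data normalized to DMSO and 100 uM tamoxifen.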

[4] = Cell Viability - HepG2 (AID 433; calls by dose curve;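 also: potency is read from the fitted curve at half-maximal effect; potency for ATP loss meaning cytotoxicity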); settings: qHTS
Outline: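 Cytotoxicity read as ATP loss (CellTiter-Glo luminescence) after 40 hr compound exposure of HepG2, 1500 cells/well, 37 °C. AC50 by Hill equation; 0% set by DMSO, 100% inhibition by 100 uM tamoxifen.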

[5] = Cell Viability - SK-N-SH (AID 435; calls by dose curve; also: potency is read from the fitted curve at half-maximal effect); settings: SK-N-SH neuroblastoma cell viability qHTS
Outline: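 qHTS cytotoxicity: CellTiter-Glo ATP luminescence after 40 h compound exposure of human neuroblastoma SK-N-SH cells at 37 °C. AC50 derived by Hill-equation fitting, with DMSO as basal and 100 uM tamoxifen as full inhibition.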

[6] = Cell Viability - Renal Proximal Tubule (AID 545); settings: renal proximal tubule cells viability; series mostly up to 91.7 µM;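 also: 0% = DMSO only and -100% = 100 µM tamoxifen; nearly all actives have a fitted effect of over 40% in size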
Outline: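 Viability taken as intracellular ATP (CellTiter-Glo luminescence) after 40 hr, 37 °C compound treatment of primary proximal tubule cells from rat kidney, 1000 cells/well; Hill-equation fits of qHTS concentration-response data gave AC50.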

[7] = Cellular Toxicity (caspase-3) MRC-5 (AID 659); settings: MRC-5 cells, luminescence, normalized: DMSO 0%, 10 µM staurosporine 100%; series mostly up to 91.7 µM
Outline: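 Apoptosis readout in MRC-5 cells: luciferase light generated after caspase 3/7 cleaves a peptide-aminoluciferin substrate, measured post 16 hr compound incubation at 37 °C.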

[8] = Cellular Toxicity (caspase-3) N2a (AID 665); settings: N2a cells, luminescence, normalized: DMSO 0%, 10 µM staurosporine 100%; series mostly up to 92.2 µM;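 also: compound exposure lasted 16 h at 37 °C before readout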
Outline: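 Caspase-3/7 activation, measured as increased luminescence from aminoluciferin release, is quantified in mouse N2a cells exposed to compounds for 16 h. Values are normalized to DMSO and 10 uM staurosporine, with AC50 derived by Hill modelling.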

[9] = Cellular Toxicity (caspase-3) Renal Proximal Tubule (AID 667); settings: renal proximal tubule cells; series mostly up to 91.7 µM;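 also: cells exposed to compound for 16 hours at 37 °C before detection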
Outline: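 Caspase 3/7 activation measured by luminescent aminoluciferin release in primary rat proximal tubule cells after 16 hr compound exposure at 37 °C. AC50 from Hill-fitted concentration-response, scaled between DMSO and 10 uM staurosporine.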

[10] = MultiTox-Fluor Cytotoxicity Assay - LYMP1-002 - Live Cells (AID 955); settings: LYMP1-002 lymphoblastoid live-cell protease fluorescence viability; series mostly up to 46.1 µM; also: % is scaled to controls: 0 for no effect and ±100 for the full control effect
Outline: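 Cells were seeded at 2500 per well and incubated 5 hr. Compounds were then added for 16 hr at 37 C, followed by MultiTox-Fluor reagent for 60 min at room temperature and fluorescence reading of viable-cell protease signal.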

[11] = MultiTox-Fluor Cytotoxicity Assay - LYMP1-003 - Live Cells (AID 962); settings: LYMP1-003 lymphoblastoid cells, MultiTox-Fluor live-cell protease fluorescence; series mostly up to 92.2 µM;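 also: 0% = DMSO only and full loss = 92 µM tetraoctylammonium bromide; cytotoxic hits lower the live-cell protease signal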
Outline: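 Acute cytotoxicity is scored as a drop in live-cell protease activity in human lymphoblastoid LYMP1-003 cells after 16 hr compound exposure at 37 C. AC50 values come from Hill-equation modelling of concentration-response data.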

[12] = Cell Viability - LYMP1-003 - Assay at 24 hr (AID 963); settings: LYMP1-003 lymphoblastoid cell viability; series mostly up to 92.2 µM;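 also: plate controls were DMSO only for no effect and tetraoctylammonium bromide positive control for full effect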
Outline: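 Cytotoxicity is scored as a concentration-dependent fall in ATP-linked luciferase signal in human lymphoblastoid LYMP1-003 cells treated 24 hr at 37 C in complete culture medium.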

[13] = Cell Viability - LYMP2-021 (AID 974); settings: LYMP2-021 lymphoblastoid cells viability; series mostly up to 92.2 µM;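 also: compound exposure lasts 24 hours at 37 °C; % is scaled to controls: 0 for no effect and ±100 for the full control effect; nearly all actives have a fitted effect of over 55% in size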
Outline: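 Loss of cellular ATP, measured with a luciferase-based CellTiter-Glo readout, serves as the toxicity signal in human lymphoblastoid cells treated for 24 hours at 37 C. Potency is reported as AC50 from a standard Hill model.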

[14] = Cell Viability - LYMP2-007 (AID 979); settings: LYMP2-007 lymphoblastoid cell viability; series mostly up to 92.2 µM;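 also: cells exposed to compound for 24 h before reading; 0% = DMSO only and the negative end = 92 µM tetraoctylammonium bromide; nearly all actives have a fitted effect of over 60% in size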
Outline: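 Cells are seeded at 2500 per well and rested 5 hr. Compounds are then added over a concentration series for 24 hr at 37 C. CellTiter-Glo is added for 30 min at room temperature before luminescence reading.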

[15] = Cell Viability - LYMP2-016 (AID 984); settings: LYMP2-016 lymphoblastoid cell viability, qHTS; series mostly up to 92.2 µM;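 also: cells exposed to compound for 24 hours at 37 °C; % is scaled to controls: 0 for no effect and ±100 for the full control effect; nearly all actives have a fitted effect of over 55% in size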
Outline: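 Cytotoxicity was scored by luminescent ATP content (CellTiter-Glo) after 24 h compound exposure at 37 C of a human lymphoblastoid line at 2500 cells/well. Concentration-response data were fitted to the Hill equation for AC50.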

[16] = Cell Viability - LYMP2-018 (AID 985); settings: LYMP2-018 lymphoblastoid cells, viability (qHTS); series mostly up to 92.2 µM;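 also: compound exposure lasted 24 hr at 37 °C; plate controls were DMSO only for no effect and tetraoctylammonium bromide at 92 µM for full effect; nearly all actives have a fitted effect of over 50% in size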
Outline: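 Seed 2500 lymphoblastoid cells per well, incubate 5 hr at 37 C, add compound and incubate 24 hr at 37 C, add CellTiter-Glo, wait 30 min at room temperature, then read luminescence.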

[17] = Cell Viability - LYMP2-020 (AID 986); settings: series mostly up to 92.2 µM;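 also: plate controls were DMSO only for no effect and tetraoctylammonium bromide at 92 µM for full effect; nearly all actives have a fitted effect of over 55% in size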
Outline: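 Seed 2500 cells per well and incubate 5 hr at 37 C. Add compounds at a concentration series and incubate 24 hr at 37 C. Add CellTiter-Glo, wait 30 min at RT, read luminescence, and fit a Hill curve for AC50.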

[18] = qHTS Assay for Identification of Small Molecule Inducers of Hypoxia Response (AID 2120; active = well fitted curve in the direction sought with a large enough effect in the signal ratio, with a control signal flat, not every such curve was filed as active; the % refers to the signal ratio; also: 0% is about no effect); settings: hypoxia response reporter cells, beta-lactamase ratio readout; series mostly up to 104 µM
Outline: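 Cell-based qHTS for reporter induction: hypoxia response element controlled beta-lactamase in ME-180 cells. Compounds incubated 17 h at 37 degrees C; activity from blue/green (460/530 nm) ratio, inducers ranked by AC50.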

[19] = qHTS assay for small molecule agonists of the antioxidant response element (ARE) signaling pathway measured by Nrf2-dependant transcriptional activity - cell viability counter screen (AID 720653; active = well fitted curve in the direction sought with a large enough effect in the repeat runs; an effect the other way counts as inactive or inconclusive; also: % is scaled to controls: 0 for no effect and ±100 for the full control effect); settings: ARE-bla HepG2 viability, CellTiter-Glo ATP luminescence, 16 h; stronger effect = lower value
Outline: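 ARE-bla HepG2 cells (2,000/well) rested 5 hrs at 37C/5% CO2, then exposed to compounds in DMSO for 16 hrs. Viability was read in the same wells as intracellular ATP by luminescence, 30 min at room temperature after reagent addition.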

[20] = qHTS assay for cell viability of HEK293 cells (AID 743288); settings: ATP luminescence (CellTiter-Glo), 18 h, stronger effect = lower value; also: % is scaled to controls: 0 for no effect and ±100 for the full control effect; nearly all actives have a fitted effect of over 50% in size
Outline: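 Readout is luciferase-coupled ATP content (CellTiter-Glo luminescence, 30 min room temperature) as a measure of metabolically competent cells. Parental HEK293 cells were plated 5 h or more before compound addition, then treated 18 h at 37 C.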

BrC(Br)Br
inactive: Potency [1] > 92 µM | Potency [2] > 92 µM | Potency [3] > 92 µM | Potency [4] > 92 µM | Potency [5] > 92 µM | outcome [6] | outcome [7] | outcome [8] | outcome [9] | outcome [10] | outcome [11] | outcome [12] | Potency [13] | Potency [14] | Potency [15] | Potency [16] | Potency [17] | Potency [18] | max response [19] -14.5% | max response [20] -3.11%

BrCC(Br)C1CCC(Br)C(Br)C1 (centres undefined)
inactive: Potency [1] > 92 µM | Potency [2] > 92 µM | Potency [3] > 92 µM | Potency [4] > 92 µM | Potency [5] > 92 µM | outcome [6] | outcome [7] | outcome [8] | outcome [9] | outcome [10] | outcome [11] | outcome [12] | Potency [13] | Potency [14] | Potency [15] | Potency [16] | Potency [17] | Potency [18] | max response [19] -1.58% | max response [20] 1.74%

C=CC=O
inactive: Potency [1] > 92 µM | Potency [2] > 92 µM | Potency [3] > 92 µM | Potency [4] > 92 µM | Potency [5] > 92 µM | outcome [6] | outcome [7] | outcome [8] | outcome [9] | outcome [10] | outcome [11] | outcome [12] | Potency [13] | Potency [14] | Potency [15] | Potency [16] | Potency [17] | Potency [18] | max response [19] 9.03% | max response [20] -14.3%

COC(=O)Nc1nc2ccccc2[nH]1
active: Potency [2] 3.38 µM
inactive: Potency [1] > 92 µM | Potency [3] > 92 µM | Potency [4] > 92 µM | Potency [5] > 92 µM | outcome [7] | outcome [8] | outcome [9] | outcome [10] | outcome [11] | outcome [12] | Potency [13] | Potency [14] | Potency [15] | Potency [16] | Potency [17] | Potency [18] | max response [19] 0.0482% and -1.74% | max response [20] -9.84% and -19.2%

Clc1cccc2ccccc12
inactive: Potency [1] > 92 µM | Potency [2] > 92 µM | Potency [3] > 92 µM | Potency [4] > 92 µM | Potency [5] > 92 µM | outcome [6] | outcome [7] | outcome [8] | outcome [9] | outcome [10] | outcome [11] | outcome [12] | Potency [13] | Potency [14] | Potency [15] | Potency [16] | Potency [17] | Potency [18] | max response [19] 5.5% | max response [20] -4.26%

CC(C)(OOC(C)(C)c1ccccc1)c1ccccc1
inactive: Potency [1] > 92 µM | Potency [2] > 92 µM | Potency [3] > 92 µM | Potency [4] > 92 µM | Potency [5] > 92 µM | outcome [6] | outcome [7] | outcome [8] | outcome [9] | outcome [10] | outcome [11] | outcome [12] | Potency [13] | Potency [14] | Potency [15] | Potency [16] | Potency [17] | Potency [18] | max response [19] -15.2% and -2.58% | max response [20] -10.5% and -9.14%

Cc1cc(-c2cc(C)c(N)c(C)c2)cc(C)c1N
inactive: Potency [1] > 92 µM | Potency [2] > 92 µM | Potency [3] > 92 µM | Potency [4] > 92 µM | Potency [5] > 92 µM | outcome [6] | outcome [7] | outcome [8] | outcome [9] | outcome [10] | outcome [11] | outcome [12] | Potency [13] | Potency [14] | Potency [15] | Potency [16] | Potency [17] | Potency [18] | max response [19] -5.77% | max response [20] 7.5%

ClCC(Cl)CCl
inactive: Potency [1] > 92 µM | Potency [2] > 92 µM | Potency [3] > 92 µM | Potency [4] > 92 µM | Potency [5] > 92 µM | outcome [6] | outcome [7] | outcome [8] | outcome [9] | outcome [10] | outcome [11] | outcome [12] | Potency [13] | Potency [14] | Potency [15] | Potency [16] | Potency [17] | Potency [18] | max response [19] 3.4% and -4.41% | max response [20] -3.69% and -5.22%
